# Source: PubChem (Broad Institute)
# The list is not random: actives were taken first. Their share in the collection is about 3.4%.
# SIRT5 inh = SIRT5 desuccinylase inhibitors, primary screen, biochemical, fluorescence imaging, single point, set 5; NAD-dependent protein deacylase sirtuin-5, mitochondrial (Homo sapiens), Q9NXA8; Purified SirT5, succinyl-peptide AMC, trypsin-coupled fluorescence; inhibition, % at 15 µM; actives 1.1% (n = 330,000); AID 652115, 2013; in the data active means inhibition above about 15%; inconclusive means no clear call, values can overlap the other calls
# Target sequence (Q9NXA8 whole entry, looked up): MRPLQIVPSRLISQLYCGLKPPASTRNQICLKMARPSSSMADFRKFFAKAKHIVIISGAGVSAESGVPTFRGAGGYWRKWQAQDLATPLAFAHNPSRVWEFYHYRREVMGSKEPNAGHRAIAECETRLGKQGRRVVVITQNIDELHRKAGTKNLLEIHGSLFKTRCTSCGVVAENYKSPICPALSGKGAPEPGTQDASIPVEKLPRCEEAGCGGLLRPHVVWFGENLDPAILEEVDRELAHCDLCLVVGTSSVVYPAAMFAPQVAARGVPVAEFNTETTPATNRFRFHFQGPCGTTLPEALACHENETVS
# Ecoli rRNA inh = reduced GFP signal of wild-type E. coli, primary screen, bacterial rRNA inhibitor project, GFP/RFP fluorescence, OD600, single point; E. coli WT GFP vs humanized-ribosome RFP mutants, 24 h; hits give low values; DMSO median 0, no signal -100; GFP signal change (wild-type ribosome), % (no concentration beside the values); actives 1.6% (n = 350,000);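 active means significant combined selectivity score with lowered wild-type GFP, culture density cut under 30%, mutant RFP and density less affected; inactive means any of these conditions unmet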
# PGC1a acetyl inh = inhibitors of PGC1a acetylation signal, primary screen, cell-based, U2OS, AlphaScreen, inhibitor mode | AlphaScreen anti-acetyl-lysine; with virally co-expressed GCN5 acetyltransferase | inhibition, % at 15.6 µM | actives 0.17% (n = 350,000) | AID 651687, 2012;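 active means every replicate shows inhibition of at least 40%; inconclusive means mean inhibition at least 40% but some replicate below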
# PAX8 reporter = inhibitors of PAX8-driven TPO luciferase reporter, primary screen, RMG-I cells, single concentration. inhibition, % at 12.6 µM. AID 652154, 2013. SteadyGlo, 24 h. actives 1.2% (n = 360,000);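 active means mean replicate inhibition at least 60% with every replicate also reaching 60%; inconclusive means only one of the two criteria is met; inactive means mean below 60% and not all replicates reaching 60%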;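 further: luciferase light reporting Pax8 driven TPO promoter activity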
# EWS-Fli inh = EWS/Fli-driven NR0B1 reporter inhibitors, primary screen, A673 cells, NR0B1 luciferase, luminescence, MLPCN library. AID 651661, 2012. inhibition, % at 12.6 µM. viability-normalised. actives 0.67% (n = 350,000);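 active means mean inhibition of at least 50% after viability correction, with every replicate also passing that limit; inconclusive means mean reaches 50% but only one of two replicates passes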;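 further: firefly luciferase signal divided by Alamar Blue viability fluorescence both relative to DMSO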
# LGR2 antag = inhibitors of bursicon-induced LGR2 CRE-luciferase signal, primary screen, cell-based, HEK293, CRE-luciferase reporter, bursicon stimulation; Drosophila bursicon receptor LGR2 (rickets); bursicon-stimulated, 4 h; inhibition, % at 9.99 µM; actives 0.35% (n = 380,000);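 active means drop in luminescence signal, shown as inhibition above about 50% in the replicate tests, limit read from the data, passing the limit was not always enough; inconclusive means probably only some replicates passing the limit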;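 further: agonist challenge used bursicon conditioned medium at about half maximal strength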
# A number is an active result; - = inactive; ? = inconclusive; . = no result shown; ! = a repeat was not active.
SMILES,SIRT5 inh,Ecoli rRNA inh,PGC1a acetyl inh,PAX8 reporter,EWS-Fli inh,LGR2 antag
Cc1cc(C)cc(NC(=O)CSc2ccc(-c3cccs3)nn2)c1,22,-,.,-,-,-
CC1=Nc2ccccc2/C1=C/c1sc(=S)n(-c2cccc(C(=O)O)c2)c1O,17,-,-,-,-,-
C[C@@H]1CCCCO[C@H](CN(C)C(=O)CCC(F)(F)F)[C@H](C)CN([C@@H](C)CO)C(=O)c2cc(NS(=O)(=O)c3ccc(Cl)cc3)ccc2O1,16.7!,-,-,-,-,-
CCOCCCNC(=O)/C(C#N)=C/c1cc(C)c(O)c(C)c1,23,-,.,-,-,-
CCCNC(=O)C1(C)CCCN(C(=O)C2(c3ccc(Cl)cc3)CCCC2)C1 (stereo not given),30,-,-,-,-,-
COc1ccc(CN(C)C[C@H]2OCCCC[C@H](C)Oc3ccc(NC(=O)NC(C)C)cc3C(=O)N([C@H](C)CO)C[C@@H]2C)cc1,-,-,-,-,-,-
COc1ccc(-c2ccc3c(c2)[C@@H]2[C@@H](CCN2S(=O)(=O)c2ccc(F)cc2)[C@H](CO)N3C)cc1,16,-,-,62,-,-
CC1C/C(=N\NC(=O)c2ccc([N+](=O)[O-])cc2)CC(C)(C)C1 (stereo not given),-,-,-,-,-,-
C[C@H](CO)N1C[C@H](C)[C@@H](CN(C)C)Oc2c(NC(=O)Cc3cn(C)c4ccccc34)cccc2C1=O,.,-,.,.,.,.
O=C(NC(=S)Nc1ncccn1)c1ccccc1Cl,-,-,.,70,-,-
COc1ccc(S(=O)(=O)N(C)C[C@@H]2OCCCC[C@H](C)Oc3ccc(NC(=O)Nc4c(C)noc4C)cc3C(=O)N([C@@H](C)CO)C[C@@H]2C)cc1,-,-,-,-,-,-
CO[C@H]1CN(C)C(=O)c2cc(NS(C)(=O)=O)ccc2OC[C@H](C)N(CC2CCCCC2)C[C@@H]1C,-,-,-,.,-,-
CCOc1cc(/C=C2\N=C(C)OC2=O)cc(Br)c1OCCc1ccccc1,-,-24,-,.,-,-
COc1ccc(S(=O)(=O)N2CC(=O)Nc3ccccc32)cc1Cl,-,-32.9,-,-,-,-
C[C@H]1CN([C@@H](C)CO)C(=O)c2cc(Br)cnc2O[C@H]1CN(C)Cc1ccncc1,-,-,-,.,-,-
O=C(O)CCCCNCc1ccccc1,.,.,-,.,.,.
CCCCC(=O)NC(c1ccccc1)c1ccc2cccnc2c1O (stereo not given),-,-,-,87,-,-
CN(Cc1c(C(=O)N/N=C/c2ccccc2O)nnn1-c1nonc1N)C1CCCCC1,.,-,-,70,-,-
COCCn1c(SCC(=O)Nc2cccnc2Cl)nc2ccccc21,-,-,-,-,-,-
C=CCN(c1ccccc1)S(=O)(=O)c1cccc(C(=O)NCC(c2ccc(F)cc2)N2CCOCC2)c1 (stereo not given),-,-,.,-,-,-
Cc1oc2ccc(OCc3ccc(Cl)cc3)cc2c1C(=O)O,-,-,-,-,-,-
CCOc1ccc(NC(=S)N=Nc2c(O)[nH]c3ccccc23)cc1,-,-,.,-,-,?
O=C(N/N=C/c1cccs1)c1cc(-c2ccc(Cl)s2)[nH]n1,-,-22,-,-,-,-
Cc1ccc(S(=O)(=O)Nc2ccc3c(c2)C(=O)N([C@@H](C)CO)C[C@H](C)[C@H](CN(C)C(=O)CCC(F)(F)F)OCCCC[C@@H](C)O3)cc1,-,-,-,-,-,-
COc1ccc(NC(=S)/N=C(\N)Nc2nc(C)c3ccc(C)cc3n2)cc1,-,-,-,-,-,-
SMILES,SIRT5 inh,Ecoli rRNA inh,PGC1a acetyl inh,PAX8 reporter,EWS-Fli inh,LGR2 antag
C[C@@H]1CN([C@@H](C)CO)C(=O)c2cc(NC(=O)CCC(F)(F)F)ccc2O[C@@H](C)CCCCO[C@@H]1CN(C)C(=O)Nc1ccc(F)cc1,-,-,-,-,-,-
COc1ccc(S(=O)(=O)N(C)C[C@H]2OCCCC[C@@H](C)Oc3ccc(NC(=O)Nc4ccc(F)cc4)cc3C(=O)N([C@H](C)CO)C[C@H]2C)cc1,16.2,-,-,-,-,-
CSC(=NS(=O)(=O)c1ccccc1)NNC(=O)c1c(-c2c(Cl)cccc2Cl)noc1C,-,-21,.,-,-,-
C[C@H](CO)N1C[C@H](C)[C@@H](CN(C)Cc2ccccc2)Oc2c(cccc2N(C)C)C1=O,-,-,-,-,-,.
Cc1ccc(S(=O)(=O)N2[C@@H](c3ccc(F)cc3)C(C(=O)O)=CC[C@H]2c2cccc(C)c2)cc1,.,-25,-,-,-,-
C[C@H](NC(=O)C[C@H]1C[C@@H]2c3cc(NC(=O)CN(C)C)ccc3O[C@@H]2[C@@H](CO)O1)c1ccccc1,-,-,-,-,-,-
Cc1ccccc1S(=O)(=O)N(C)C[C@H]1OCc2ccccc2-c2c(n(C)c3ccccc23)C(=O)N([C@H](C)CO)C[C@@H]1C,-,-,-,.,-,-
CC(C)NC(=S)N/N=C/c1ccccc1[N+](=O)[O-],-,-,-,-,-,-
C[C@@H]1CN([C@H](C)CO)C(=O)c2cccc(NC(=O)C3CC3)c2O[C@@H]1CN(C)CC1CCCCC1,-,-,-,.,-,-
O=S(=O)(c1cnc(Cl)c(Br)c1)N1CCc2ccccc21,-,-,-,-,-,-
O=C(CCC1CCCN(Cc2cccc3c2OCO3)C1)NCc1ccc(F)c(F)c1 (stereo not given),37.8,-,-,-,-,-
CC(C)CC(=O)Nc1ccc(-c2nc3ccccc3c(=O)[nH]2)cc1,15.8,.,.,-,-,.
Cc1cc(C(=O)Nc2sc3c(c2C#N)CCC3)no1,.,.,-,.,.,-
c1ccc(-c2csc(-c3cccnc3)n2)cc1,-,-,-,-,-,-
O=C(O)c1cc(N/N=C/c2cccc3ccccc23)ccc1Cl,-,-,.,-,-,-
COc1ccccc1NC(=O)N1C[C@@H]2N[C@H](C1)C2c1ccc(-c2cccc(C#N)c2)cc1 (stereo not given in full),.,-,-,-,53!,-
Nc1cc(Cl)ccc1Oc1ccc2ccccc2c1,-,-24,-,.,-,-
CO[C@H]1CN(C)C(=O)c2ccc(NC(C)=O)cc2OC[C@@H](C)N(S(=O)(=O)c2cn(C)cn2)C[C@@H]1C,-,-,-,-,-,-
Cc1ccc(-c2c[n+](CC(=O)N3c4ccccc4Sc4ccccc43)c3n2CCC3)cc1,-,-,.,91,-,-
C[C@@H]1CN([C@@H](C)CO)C(=O)Cc2cc(NS(=O)(=O)c3ccc(F)cc3)ccc2O[C@H]1CN(C)C(=O)Nc1cccc2ccccc12,-,-,-,.,-,-
C[C@@H]1ON(C)[C@H]2C[C@H]3c4[nH]c5c(-c6ccccc6)cccc5c4CCN3C[C@@H]12,-,-26,.,-,-,-
CC(C)NC(=O)N(C)C[C@H]1Oc2cc(C#CC(C)(C)O)ccc2S(=O)(=O)N([C@@H](C)CO)C[C@@H]1C,-,-,-,.,-,-
